According to PubChem BioAssay (Tox21):
Records with an inconclusive call do not appear. Active and inactive are the calls of the source. Unless noted, the call rests on the fitted dose curve.

What was measured:
[1] = Nuclear factor erythroid 2-related factor 2/antioxidant responsive element (Nrf2/ARE) small molecule agonists: qHTS cell viability counter screen in human keratinocytes (AID 1919968; active means well fitted curve in the direction sought with a large enough effect in the repeat runs; an effect the other way counts as inactive or inconclusive; further: nearly all actives have a fitted effect of over 55% in size)
In short: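 KeratinoSens HaCaT cells, 1,500/well, preincubated 5 h, then exposed to compounds in DMSO for 23 h at 37 C/5% CO2. Viability read as CellTiter-Fluor fluorescence after 1 h, in the same wells as the ARE-luciferase read.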

[2] = Nuclear factor erythroid 2-related factor 2/antioxidant responsive element (Nrf2/ARE) small molecule agonists: luciferase reporter gene qHTS assay in human keratinocytes (AID 1919969); further: nearly all actives have a fitted effect of over 35% in size
[3] = target: Gonadotropin-releasing hormone receptor (Homo sapiens) (UniProt P30968); assay: Human gonadotropin-releasing hormone receptor (GnRHR) small molecule agonists, calcium flux assay in GnRHR-HEK293 cells (AID 1920063); further: nearly all actives have a fitted effect of over 35% in size
In short: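 HEK293 cells stably expressing human GnRHR were dye-loaded for 1 h at 37 C. Compound was added in agonist mode and fluorescence (Ex/Em 480/540) recorded kinetically for 3 min. Fifteen concentrations, triplicates.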

[4] = target: KiSS-1 receptor (Homo sapiens) (UniProt Q969F8); assay: Human kisspeptin (KISS1R) small molecule agonists, calcium flux assay in KISS1R-HEK293 cells (AID 1920064; active means well fitted curve in the direction sought with a large enough effect in the repeat runs; an effect the other way counts as inactive or inconclusive)
In short: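 HEK293 cells stably expressing human KISS1R were loaded with calcium dye for 1 h at 37 C, then given compound; fluorescence (Ex/Em 480/540) was read kinetically for 3 min. Fifteen concentrations, triplicate.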

[5] = G protein-coupled receptor (GPCR) small molecule agonists, calcium flux assay: HEK293 wild type cell line counter screen (AID 1920065)
In short: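 Wild-type HEK293 cells plated 18 h, loaded with calcium dye 1 h at 37 C, then compounds added in agonist mode (ATP as positive control). Kinetic fluorescence Ex/Em 480/540 recorded 3 min at 1 sec intervals; 15 concentrations, triplicate.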

[6] = p53 small molecule agonists, cell-based qHTS assay with human liver microsomes (AID 1963577)
In short: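 Fluorescence of the beta-lactamase reporter in p53RE-bla cells, detected with LiveBLAzer substrate (2 h, room temperature, dark), served as the read-out after 16 h compound exposure at 37 C with human liver microsomes and NADPH, each 0.5 mg/mL final.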

[7] = p53 small molecule agonists, cell-based qHTS assay with rat liver microsomes (AID 1963578)
In short: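 Cells carrying a p53 response element–beta-lactamase reporter were plated and rested 5 h, then dosed with compound in DMSO plus rat liver microsomes and NADPH, each at 0.5 mg/mL final. After 16 h at 37 C, LiveBLAzer substrate was added for 2 h.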

[8] = p53 small molecule agonists, cell-based qHTS assay with human liver microsomes: qHTS cell viability counter screen (AID 1963579); further: nearly all actives have a fitted effect of over 45% in size
In short: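 Cytotoxicity counter screen: p53RE-bla, 4,000 cells/well; 5 h settle, 37 C/5% CO2; cpd + HLM 0.5 mg/mL + NADPH 0.5 mg/mL (final); 16 h, 37 C; CellTiter-Glo, 30 min RT, luminescence.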

[9] = p53 small molecule agonists, cell-based qHTS assay with rat liver microsomes: qHTS cell viability counter screen (AID 1963580); further: nearly all actives have a fitted effect of over 45% in size
In short: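 Intracellular ATP, by CellTiter-Glo luminescence, defines viability. HCT-116 p53RE-bla cells, 4,000 per well, were compound-treated in the presence of rat liver microsomes and NADPH for 16 h at 37 C.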

[10] = p53 small molecule agonists, cell-based qHTS assay: qHTS cell viability counter screen (AID 1963581); further: nearly all actives have a fitted effect of over 45% in size
In short: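 p53RE-bla HCT-116 cells, compounds added 5 h after plating and incubated 16 h at 37 C. Cytotoxicity measured in the same wells as intracellular ATP by CellTiter-Glo luminescence after 30 min at room temperature.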

[11] = p53 small molecule agonists, cell-based qHTS assay (AID 1963582; active means well fitted activation curve with a large enough effect in the signal ratio in the repeat runs, not every such curve was filed as active; the % refers to the signal ratio)
In short: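 p53RE-bla reporter cells, compounds added in DMSO after 5 h plating, incubated 16 h at 37 C. Beta-lactamase read via 2 h room-temperature LiveBLAzer B/G FRET substrate, fluorescence intensity.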

[12] = target: 5-hydroxytryptamine receptor 2A (Homo sapiens) (UniProt P28223); assay: 5-hydroxytryptamine receptor 2A (HTR2A) small molecule antagonists, cell-based qHTS assay (AID 1963586); further: nearly all actives have a fitted effect of over 45% in size; further: potency means the concentration at half of the fitted maximal effect
In short: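 Antagonist-mode intracellular calcium assay: DOI (4 nM) added after 5 min compound pre-incubation at room temperature to dye-loaded HTR2A-CHO cells. Fluorescence followed for 3 min, sampled every second.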

[13] = target: 5-hydroxytryptamine receptor 2A (Homo sapiens) (UniProt P28223); assay: 5-hydroxytryptamine receptor 2A (HTR2A) small molecule agonists, cell-based qHTS assay (AID 1963587); further: nearly all actives have a fitted effect of over 30% in size
In short: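 Kinetic calcium-flux fluorescence (2 min, 1 sec intervals) after compound addition in agonist mode. HTR2A-CHO cells were cultured 18 h, then dye-loaded 1 h at 37 C.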

[14] = target: Muscarinic acetylcholine receptor M1 (Homo sapiens) (UniProt P11229); assay: Cholinergic receptor muscarinic 1 (CHRM1) small molecule antagonists, cell-based qHTS assay (AID 1963588); further: nearly all actives have a fitted effect of over 40% in size
In short: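 CHRM1-CHO calcium-flux assay, antagonist mode. Cells were seeded 18 h, dye-loaded 1 h at 37 C and given compound for 5 min at RT, then acetylcholine was added at 50nM. FDSS fluorescence was read 3 min; 15 concentrations, three runs.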

[15] = cAMP Responsive Elements (CRE) small molecule antagonists, cell-based qHTS assay (AID 1963591; active means well fitted inhibition curve with a large enough effect in the signal ratio in the repeat runs, not every such curve was filed as active; the % refers to the signal ratio)
In short: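 CRE-bla HEK293T cells plated 18 h, then given compound plus NKH477 at 0.25 uM final for 3 h at 37C. Beta-lactamase reporter read with LiveBLAzer B/G FRET substrate after 2 h at room temperature.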

[16] = target: Beta-2 adrenergic receptor (Homo sapiens) (UniProt P07550); assay: Adrenergic beta2 receptor (ADRB2) small molecule antagonists, cell-based qHTS assay (AID 1963592); further: series mostly up to about 92 µM; nearly all actives have a fitted effect of over 50% in size
In short: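 Cells (CHO, stable ADRB2 overexpression) incubated 18-20hr at 37C; compounds added from DMSO; agonist mix (1nM isoproterenol, 100uM IBMX, 25uM Ro-20-1724) added; 0.5hr RT; d2-cAMP and anti-cAMP-cryptate added; 1hr RT; 665/615 nm read.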

[17] = target: Beta-2 adrenergic receptor (Homo sapiens) (UniProt P07550); assay: Adrenergic beta2 receptor (ADRB2) small molecule agonists, cell-based qHTS assay (AID 1963593);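 further: CHO cells stably overexpressing human ADRB2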
In short: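 CHO cells stably over-expressing ADRB2 were plated overnight at 37C, then dosed with compounds plus a stimulation mix containing 100uM IBMX and 25uM Ro-20-1724 for 0.5hr at room temperature. cAMP was measured by HTRF competition, 1hr.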

[18] = target: D(2) dopamine receptor (Homo sapiens) (UniProt P14416); assay: Dopamine D2 receptor (DRD2) small molecule antagonists, cell-based qHTS assay (AID 1963595; active means well fitted inhibition curve with a large enough effect in the signal ratio in the repeat runs, with a control signal flat; the % refers to the signal ratio)
In short: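 Antagonism was scored as restored cAMP in HEK293-DRD2 cells. These cells were stimulated with 200 nM NKH477 and 12 nM quinpirole for 30 min at room temperature, in the presence of 0.1 mM Ro20-1724.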

[19] = target: D(2) dopamine receptor (Homo sapiens) (UniProt P14416); assay: Dopamine D2 receptor (DRD2) small molecule agonists, cell-based qHTS assay (AID 1963594); further: nearly all actives have a fitted effect of over 35% in size
In short: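 cAMP accumulation in DRD2-HEK293 cells measured by HTRF after 1 h detection; compounds added 10 min before NKH477 (200nM […]) forskolin-analogue stimulation, 30 min at room temperature, with Ro20-1724 present at 0.1 mM final.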

[20] = cAMP Responsive Elements (CRE) small molecule agonists, cell-based qHTS assay (AID 1963590)
In short: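 CRE-bla HEK 293T cells, 2,000/well in DMEM with 10% dialyzed FBS and 25 mM HEPES, pre-incubated 18 h at 37 C, then exposed to compound 3 h at 37 C. Beta-lactamase reporter read with LiveBLAzer B/G FRET substrate after 2 h at room temperature.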
On the % scale 0 is the no-effect control and ±100 the full control effect.

Chain of Beta-2 adrenergic receptor (Homo sapiens) (P07550 whole entry, looked up): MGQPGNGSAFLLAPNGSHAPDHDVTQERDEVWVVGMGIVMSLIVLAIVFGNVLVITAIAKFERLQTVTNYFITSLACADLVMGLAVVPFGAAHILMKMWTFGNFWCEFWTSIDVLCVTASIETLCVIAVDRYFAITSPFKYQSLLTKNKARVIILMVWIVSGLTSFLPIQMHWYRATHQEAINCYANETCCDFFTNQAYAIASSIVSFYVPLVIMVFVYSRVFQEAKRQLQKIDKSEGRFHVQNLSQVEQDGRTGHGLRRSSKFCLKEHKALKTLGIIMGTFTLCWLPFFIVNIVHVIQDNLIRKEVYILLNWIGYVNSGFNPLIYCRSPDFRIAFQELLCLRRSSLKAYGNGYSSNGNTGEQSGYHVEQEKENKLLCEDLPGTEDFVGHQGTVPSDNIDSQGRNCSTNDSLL
Chain of D(2) dopamine receptor (Homo sapiens) (P14416 whole entry, looked up): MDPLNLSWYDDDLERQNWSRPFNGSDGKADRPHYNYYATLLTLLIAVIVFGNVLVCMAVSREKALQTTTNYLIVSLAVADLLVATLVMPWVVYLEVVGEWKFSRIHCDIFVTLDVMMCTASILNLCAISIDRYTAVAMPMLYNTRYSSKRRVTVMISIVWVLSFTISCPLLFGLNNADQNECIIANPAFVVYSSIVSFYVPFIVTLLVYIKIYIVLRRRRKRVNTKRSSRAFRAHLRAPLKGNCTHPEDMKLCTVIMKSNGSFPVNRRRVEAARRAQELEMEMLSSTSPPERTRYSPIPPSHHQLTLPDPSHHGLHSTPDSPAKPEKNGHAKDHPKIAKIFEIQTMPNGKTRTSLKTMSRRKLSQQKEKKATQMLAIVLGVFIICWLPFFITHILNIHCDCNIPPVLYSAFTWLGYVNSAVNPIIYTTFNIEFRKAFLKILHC
Chain of KiSS-1 receptor (Homo sapiens) (Q969F8 whole entry, looked up): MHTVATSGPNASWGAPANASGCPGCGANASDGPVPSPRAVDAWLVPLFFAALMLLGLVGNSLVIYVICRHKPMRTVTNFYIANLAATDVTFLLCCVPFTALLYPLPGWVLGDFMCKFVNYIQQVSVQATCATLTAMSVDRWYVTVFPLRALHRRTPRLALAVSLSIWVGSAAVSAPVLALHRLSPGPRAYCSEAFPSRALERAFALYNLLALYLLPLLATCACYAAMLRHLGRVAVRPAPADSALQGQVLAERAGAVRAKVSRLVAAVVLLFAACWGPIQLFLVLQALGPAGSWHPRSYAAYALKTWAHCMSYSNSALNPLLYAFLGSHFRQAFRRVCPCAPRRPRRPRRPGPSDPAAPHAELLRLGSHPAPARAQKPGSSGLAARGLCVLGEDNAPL
Chain of Muscarinic acetylcholine receptor M1 (Homo sapiens) (P11229 whole entry, looked up): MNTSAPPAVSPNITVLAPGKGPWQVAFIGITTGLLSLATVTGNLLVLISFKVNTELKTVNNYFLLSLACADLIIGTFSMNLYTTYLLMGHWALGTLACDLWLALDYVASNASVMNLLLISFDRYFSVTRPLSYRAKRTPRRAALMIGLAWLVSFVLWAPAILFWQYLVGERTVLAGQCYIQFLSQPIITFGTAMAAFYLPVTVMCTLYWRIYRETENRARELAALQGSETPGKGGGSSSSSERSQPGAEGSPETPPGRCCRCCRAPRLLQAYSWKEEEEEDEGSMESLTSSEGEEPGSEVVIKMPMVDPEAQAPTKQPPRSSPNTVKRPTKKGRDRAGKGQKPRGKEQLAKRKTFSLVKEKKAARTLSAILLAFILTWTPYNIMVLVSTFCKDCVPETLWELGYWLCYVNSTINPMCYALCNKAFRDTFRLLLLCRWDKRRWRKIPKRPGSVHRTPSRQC
Chain of Gonadotropin-releasing hormone receptor (Homo sapiens) (P30968 whole entry, looked up): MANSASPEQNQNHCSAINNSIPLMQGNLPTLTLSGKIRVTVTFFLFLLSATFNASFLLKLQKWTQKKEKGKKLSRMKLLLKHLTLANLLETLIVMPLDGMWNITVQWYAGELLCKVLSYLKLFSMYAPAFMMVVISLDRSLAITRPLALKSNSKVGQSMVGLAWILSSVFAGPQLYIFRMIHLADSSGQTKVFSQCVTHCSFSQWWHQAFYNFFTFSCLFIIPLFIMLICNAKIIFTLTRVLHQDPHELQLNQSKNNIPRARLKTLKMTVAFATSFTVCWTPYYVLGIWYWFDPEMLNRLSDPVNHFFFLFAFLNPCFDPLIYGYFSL
Chain of 5-hydroxytryptamine receptor 2A (Homo sapiens) (P28223 whole entry, looked up): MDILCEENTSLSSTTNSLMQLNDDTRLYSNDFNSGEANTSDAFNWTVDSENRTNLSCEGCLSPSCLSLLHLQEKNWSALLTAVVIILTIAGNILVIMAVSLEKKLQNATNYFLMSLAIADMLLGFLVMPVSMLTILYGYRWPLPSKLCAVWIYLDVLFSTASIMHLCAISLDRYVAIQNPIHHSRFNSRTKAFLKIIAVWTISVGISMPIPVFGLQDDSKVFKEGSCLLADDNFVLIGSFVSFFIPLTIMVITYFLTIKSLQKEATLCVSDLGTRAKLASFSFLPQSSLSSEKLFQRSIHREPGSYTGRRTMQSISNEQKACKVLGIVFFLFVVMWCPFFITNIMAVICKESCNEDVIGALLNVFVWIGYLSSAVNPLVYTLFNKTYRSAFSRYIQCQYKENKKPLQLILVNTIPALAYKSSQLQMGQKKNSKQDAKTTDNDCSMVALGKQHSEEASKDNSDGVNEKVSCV

CCCCCCC1(C)CCC(=O)O1 (stereo not drawn)
inactive: Potency [1] | Potency [2] | Potency [3] | Potency [4] | Potency [5] | Potency [6] | Potency [7] | Potency [8] | Potency [9] | Potency [10] | Potency [11] | Potency [12] | Potency [13] | Potency [14] | Potency [15] | Potency [16] | Potency [17] | Potency [18]

O=S(O)CO
inactive: Potency [1] | Potency [2] | Potency [3] | Potency [4] | Potency [5] | Potency [6] | Potency [7] | Potency [8] | Potency [9] | Potency [10] | Potency [11] | Potency [12] | Potency [13] | Potency [14] | Potency [15] | Potency [16] | Potency [17] | Potency [19] | Potency [18]

O=c1[nH]c2ccc(Cl)cc2o1
inactive: Potency [1] | Potency [2] | Potency [3] | Potency [4] | Potency [5] | Potency [6] | Potency [7] | Potency [8] | Potency [9] | Potency [10] | Potency [11] | Potency [12] | Potency [13] | Potency [14] | Potency [20] | Potency [16] | Potency [19] | Potency [18]

COCCCC/C(=N\OCCN)c1ccc(C(F)(F)F)cc1
inactive: Potency [1] | Potency [2] | Potency [3] | Potency [4] | Potency [5] | Potency [6] | Potency [7] | Potency [8] | Potency [9] | Potency [10] | Potency [11] | Potency [12] | Potency [13] | Potency [14] | Potency [15] | Potency [16] | Potency [17] | Potency [18]

COc1cc(OC)nc(O[C@H](C(=O)O)C(OC)(c2ccccc2)c2ccccc2)n1
inactive: Potency [1] | Potency [2] | Potency [3] | Potency [4] | Potency [5] | Potency [6] | Potency [7] | Potency [8] | Potency [9] | Potency [10] | Potency [11] | Potency [12] | Potency [13] | Potency [14] | Potency [15] | Potency [16] | Potency [17] | Potency [19] | Potency [18]

NC[C@H]1O[C@H](O[C@H]2[C@H](O)[C@@H](O[C@H]3O[C@H](CO)[C@@H](O)[C@H](N)[C@H]3O)[C@H](N)C[C@@H]2N)[C@H](N)[C@@H](O)[C@@H]1O
inactive: activity change, negative = cytotoxicity [1] -0.0182% [at 19 µM] | activity, positive = activation [2] 2.7% [at 19 µM] | activity change [3] 5.96% [at 11.8 µM, stronger effect = higher value] | activation [4] -0.341% [at 15.8 µM] | activation [5] -0.87% [at 11.8 µM] | activation [6] -1.52% [at 13.5 µM] | activation [7] -0.665% [at 13.6 µM] | activity change, negative = cytotoxicity [8] -3.3% [at 13.5 µM] | activity change, negative = cytotoxicity [9] 3.53% [at 13.5 µM] | activity change, negative = cytotoxicity [10] -25.6% [at 13.5 µM] | activation [11] 0.52% [at 13.5 µM] | activity, negative = inhibition [12] 6.4% [at 12.7 µM] | activation [13] -0.88% [at 15.9 µM] | activity, negative = inhibition [14] 7.06% [at 12.6 µM] | activation [20] 0.862% [at 19 µM] | activity change, negative = inhibition [16] 5.76% [at 19 µM] | activation [17] 1.3% [at 19 µM] | activation [19] -0.355% [at 19 µM] | activity change, negative = inhibition [18] 13% [at 18.9 µM]

NC(=O)N[C@@H](CCC(=O)O)C(=O)O
inactive: Potency [1] | Potency [2] | Potency [3] | Potency [4] | Potency [5] | Potency [6] | Potency [7] | Potency [8] | Potency [9] | Potency [10] | Potency [11] | Potency [13] | Potency [14] | Potency [20] | Potency [16] | Potency [19]
active: Potency [12] 8.18 µM

CC1(C)COCN1
inactive: Potency [1] | Potency [2] | Potency [3] | Potency [4] | Potency [5] | Potency [6] | Potency [7] | Potency [8] | Potency [9] | Potency [10] | Potency [11] | Potency [12] | Potency [13] | Potency [14] | Potency [20] | Potency [16] | Potency [19] | Potency [18]

CC[N+](C)(C)c1cccc(O)c1
inactive: Potency [1] | Potency [2] | Potency [3] | Potency [4] | Potency [5] | Potency [6] | Potency [7] | Potency [8] | Potency [9] | Potency [10] | Potency [11] | Potency [12] | Potency [13] | Potency [14] | Potency [20] | Potency [16] | Potency [17] | Potency [18]

C=C(C)C(=O)NCCC[N+](C)(C)C
inactive: Potency [1] | Potency [2] | Potency [3] | Potency [4] | Potency [5] | Potency [6] | Potency [7] | Potency [8] | Potency [9] | Potency [10] | Potency [11] | Potency [12] | Potency [13] | Potency [14] | Potency [15] | Potency [16] | Potency [19] | Potency [18]

CCCCCCCCCCCCCCCCI
inactive: activity change, negative = cytotoxicity [1] 1.33% [at 19 µM] | activity, positive = activation [2] -9.58% [at 19 µM] | activity change [3] 0.684% [at 11.8 µM, stronger effect = higher value] | activation [4] 7.41% [at 15.8 µM] | activation [5] 2.83% [at 11.8 µM] | activation [6] -0.459% [at 13.5 µM] | activation [7] -1.95% [at 13.6 µM] | activity change, negative = cytotoxicity [8] 1.61% [at 13.5 µM] | activity change, negative = cytotoxicity [9] -2.18% [at 13.5 µM] | activity change, negative = cytotoxicity [10] -8.29% [at 13.5 µM] | activation [11] -4.93% [at 13.5 µM] | activity, negative = inhibition [12] -0.251% [at 12.7 µM] | activation [13] -2.69% [at 15.9 µM] | activity, negative = inhibition [14] -11% [at 12.6 µM] | activation [20] -1.28% [at 19 µM] | activity change, negative = inhibition [16] 0.138% [at 19 µM] | activation [19] 2.88% [at 19 µM] | activity change, negative = inhibition [18] -1.21% [at 18.9 µM]

CC/C=C\C#N
inactive: Potency [1] | Potency [2] | Potency [3] | Potency [4] | Potency [5] | Potency [6] | Potency [7] | Potency [8] | Potency [9] | Potency [10] | Potency [11] | Potency [12] | Potency [13] | Potency [14] | Potency [20] | Potency [16] | Potency [17] | Potency [18]
